Results filed as inconclusive are left out. A call without a number means that no potency is given here. A number with no mark means an inactive call. Active and inactive are the calls of the source. Calls follow the shape of the dose curve; as a rule, active = well fitted curve in the direction sought with a large enough effect; inconclusive = small, poorly fitted or top-dose-only effect, or another doubt; inactive = no such curve, though single readings can be large; an effect the other way counts as inactive or inconclusive.
What was measured:
[1] = molecular target: Rap guanine nucleotide exchange factor 3 (Homo sapiens) (UniProt O95398); assay: Confirmatory qHTS for antagonist of cAMP-regulated guanine nucleotide exchange factor 3 (EPAC1) (AID 1645880); also: nearly all actives have a fitted effect of over 55% in size; also: potency is read from the fitted curve at half-maximal effect
Rap guanine nucleotide exchange factor 3 (Homo sapiens), sequence (O95398 whole entry, looked up): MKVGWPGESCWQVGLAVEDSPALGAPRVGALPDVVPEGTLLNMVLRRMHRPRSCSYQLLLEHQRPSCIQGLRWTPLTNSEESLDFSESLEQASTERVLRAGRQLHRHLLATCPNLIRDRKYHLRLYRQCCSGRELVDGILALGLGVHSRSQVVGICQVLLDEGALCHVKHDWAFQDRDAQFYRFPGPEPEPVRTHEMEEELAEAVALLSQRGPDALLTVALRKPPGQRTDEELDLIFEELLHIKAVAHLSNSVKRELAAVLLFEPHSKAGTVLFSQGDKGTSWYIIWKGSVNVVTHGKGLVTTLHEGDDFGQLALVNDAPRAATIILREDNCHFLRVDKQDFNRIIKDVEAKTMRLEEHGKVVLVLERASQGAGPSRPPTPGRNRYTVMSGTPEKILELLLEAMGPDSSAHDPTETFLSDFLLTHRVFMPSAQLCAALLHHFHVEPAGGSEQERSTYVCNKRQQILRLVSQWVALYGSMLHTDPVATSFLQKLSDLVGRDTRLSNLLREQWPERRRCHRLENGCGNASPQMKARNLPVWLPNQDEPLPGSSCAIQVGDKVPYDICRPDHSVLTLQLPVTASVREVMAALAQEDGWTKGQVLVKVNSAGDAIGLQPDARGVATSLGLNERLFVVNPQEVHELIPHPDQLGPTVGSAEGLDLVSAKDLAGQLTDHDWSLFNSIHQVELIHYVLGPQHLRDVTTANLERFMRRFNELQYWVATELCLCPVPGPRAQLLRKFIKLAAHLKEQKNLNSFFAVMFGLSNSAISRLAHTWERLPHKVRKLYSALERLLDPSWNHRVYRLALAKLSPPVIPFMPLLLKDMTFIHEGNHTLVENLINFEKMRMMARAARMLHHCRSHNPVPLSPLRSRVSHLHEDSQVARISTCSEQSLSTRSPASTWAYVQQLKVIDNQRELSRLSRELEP
How it was run: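 Nucleotide exchange uses 100 nM EPAC1, 250 nM RAP1B-BODIPY-GDP and 50 uM GDP, with compounds in a concentration-titration series. After 5 min at room temperature, fluorescence (480 nm ex/540 nm em) is read every 5 min for 30 min. Data are normalized to control ATA and DMSO.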

[2] = molecular target: Rap guanine nucleotide exchange factor 3 (Homo sapiens) (UniProt O95398); assay: Confirmatory qHTS for agonist of cAMP-regulated guanine nucleotide exchange factor 3 (EPAC1) (AID 1645881);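 also: EPAC1 catalysed release of BODIPY-GDP from Rap1B seen as fluorescence loss; nearly all actives have a fitted effect of over 75% in size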
[3] = molecular target: Rap guanine nucleotide exchange factor 4 (Homo sapiens) (UniProt Q8WZA2); assay: Confirmatory qHTS for agonist of cAMP-regulated guanine nucleotide exchange factor 4 (EPAC2) (AID 1645884);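 also: nucleotide exchange releases bodipy-GDP from Rap1 and this lowers its fluorescence; nearly all actives have a fitted effect of over 65% in size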; also: potency is read from the fitted curve at half-maximal effect
Rap guanine nucleotide exchange factor 4 (Homo sapiens), sequence (Q8WZA2 whole entry, looked up): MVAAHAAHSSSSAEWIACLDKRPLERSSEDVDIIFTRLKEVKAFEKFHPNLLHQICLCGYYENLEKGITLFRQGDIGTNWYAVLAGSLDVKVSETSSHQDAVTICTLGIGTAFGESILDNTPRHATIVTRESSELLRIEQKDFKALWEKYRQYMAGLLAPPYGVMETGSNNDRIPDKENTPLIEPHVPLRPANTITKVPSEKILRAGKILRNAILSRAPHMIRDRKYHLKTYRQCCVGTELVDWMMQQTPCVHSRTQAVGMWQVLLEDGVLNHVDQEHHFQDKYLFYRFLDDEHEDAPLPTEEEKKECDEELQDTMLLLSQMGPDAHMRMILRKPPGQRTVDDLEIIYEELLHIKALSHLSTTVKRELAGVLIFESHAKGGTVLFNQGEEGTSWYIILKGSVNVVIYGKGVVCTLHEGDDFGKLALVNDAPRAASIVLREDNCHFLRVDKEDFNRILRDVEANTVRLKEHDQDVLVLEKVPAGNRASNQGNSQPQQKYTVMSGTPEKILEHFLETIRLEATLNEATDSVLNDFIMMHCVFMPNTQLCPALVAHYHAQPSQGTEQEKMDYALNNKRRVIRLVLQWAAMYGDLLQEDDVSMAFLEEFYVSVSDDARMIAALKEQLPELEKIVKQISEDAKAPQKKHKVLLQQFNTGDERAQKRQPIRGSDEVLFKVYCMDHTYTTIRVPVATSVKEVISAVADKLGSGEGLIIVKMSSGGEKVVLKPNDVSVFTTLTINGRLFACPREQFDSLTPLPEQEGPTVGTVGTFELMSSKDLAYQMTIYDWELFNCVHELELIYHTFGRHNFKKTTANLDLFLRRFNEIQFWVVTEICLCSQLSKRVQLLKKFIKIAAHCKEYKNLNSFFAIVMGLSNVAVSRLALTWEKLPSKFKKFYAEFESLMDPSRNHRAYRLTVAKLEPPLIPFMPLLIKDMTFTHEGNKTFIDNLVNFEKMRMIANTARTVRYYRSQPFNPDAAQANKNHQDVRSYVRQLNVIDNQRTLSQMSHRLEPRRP

[4] = molecular target: Rap guanine nucleotide exchange factor 4 (Homo sapiens) (UniProt Q8WZA2); assay: Confirmatory qHTS for antagonist of cAMP-regulated guanine nucleotide exchange factor 4 (EPAC2) (AID 1645885); also: nearly all actives have a fitted effect of over 25% in size; also: potency is read from the fitted curve at half-maximal effect

`CCOC(=O)C1CCCN(C(=O)c2cnn(-c3nccc(-c4cc(C)sc4C)n3)c2C)C1` (centres undefined) was tested, and the Potency [1] was “inactive”, the Potency [2] was “inactive” and the Potency [3] was “inactive”.

With `C/C=C(\C)C(=O)OC1C(OC(=O)C2(C)OC2C)c2cc3ccc(=O)oc3cc2OC1(C)C` (centres undefined) the Potency [1] was “inactive”, the Potency [2] was “inactive” and the Potency [3] was “inactive”.

For `CN(CCc1ccccc1)C(=O)c1cc(COc2cccc(C(F)(F)F)c2)on1`, the Potency [1] was “inactive”, the Potency [2] was “inactive” and the Potency [3] was “inactive”.

With `COc1cccc(CN(C)C(=O)c2cnn(-c3ncc4c(n3)-c3ccccc3CCC4)c2C)c1` the Potency [1] was “inactive”, the Potency [2] was “inactive” and the Potency [3] was “inactive”.

In the case of `Cc1ccc(C2SCC(=O)N2Cc2ccccc2)cc1` (centres undefined), the Potency [1] is reported as “inactive”, the Potency [2] is reported as “inactive” and the Potency [3] is reported as “inactive”.

In the case of `Fc1ccccc1N1CCN(c2ncnc3onc(-c4ccc(Cl)cc4)c23)CC1`, the Potency [1] is reported as “inactive”, the Potency [2] is reported as “inactive” and the Potency [3] is reported as “inactive”. For the same molecule, the Potency [4] was “inactive”.

For `Cc1cc(C(=O)NCc2nc(-c3cccc(NC(=O)c4ccccc4)c3)oc2C)nc(C)n1`, the Potency [1] was “inactive”, the Potency [2] was “inactive” and the Potency [3] was “inactive”.

With `Cc1cc(C)c2nccc(/C=C/c3ccc(N(C)C)cc3)c2c1` the Potency [1] was “inactive”, the Potency [2] was “inactive” and the Potency [3] was “inactive”.

`Cc1ccc2c(/C=C/c3c[nH]c4ccccc34)ccnc2c1C` was tested, and the Potency [1] was “inactive”, the Potency [2] was “inactive” and the Potency [3] was “inactive”.

For `O=C(CN1Cc2ccccc2OC(c2ccsc2)C1)N1CCN(Cc2ccc3c(c2)OCO3)CC1` (centres undefined), the Potency [1] was “inactive”, the Potency [2] was “inactive” and the Potency [3] was “inactive”.

For `C=CCOc1ccc(Br)cc1/C=C1/SC(=Nc2ccc(C(=O)O)cc2)NC1=O`, the Potency [1] was 30.1 µM (active), the Potency [2] was “inactive” and the Potency [3] was “inactive”.

`CCc1ccc([C@@H]2CC=C(C(=O)O)[C@H](c3ccc(Br)cc3)N2S(=O)(=O)c2ccc(C)cc2)cc1` was tested, and the Potency [1] was 17.8 µM (active), the Potency [2] was “inactive” and the activation [3] was -5.28% [at 17.1 µM, percent relative to cAMP agonist control].

For `CCOC(=O)[C@H](CCc1ccccc1)N[C@@H](C)C(=O)N1[C@@H](C(=O)O)C[C@@H]2CCC[C@@H]21`, the Potency [1] was “inactive”, the Potency [2] was “inactive” and the Potency [3] was “inactive”. For the same molecule, the Potency [4] was “inactive”.

With `CC[C@H]1c2[nH]c3ccc(C(C)C)cc3c2[C@@H]2CCN3C(=O)CCC[C@H]1[C@H]23` the Potency [1] was “inactive”, the Potency [2] was “inactive” and the Potency [3] was “inactive”. The Potency [4] was “inactive”.

`COc1ccc(OC)c2c(/C=C/c3c(C)[nH]c4ccccc34)ccnc12` was tested, and the Potency [1] was “inactive”, the Potency [2] was “inactive” and the Potency [3] was “inactive”. For the same molecule, the Potency [4] was “inactive”.

For `CC(=O)NC(c1ccc2ccccc2c1)c1ccc2cccnc2c1O` (centres undefined), the Potency [1] was “inactive”, the Potency [2] was “inactive” and the Potency [3] was “inactive”. For the same molecule, the Potency [4] was 10.7 µM (active).

In the case of `COc1ccc(-c2nc3cc(C)ccc3cc2CN(C(=O)c2cccs2)C2CC2)cc1OC`, the Potency [1] is reported as “inactive”, the Potency [2] is reported as “inactive” and the Potency [3] is reported as “inactive”. For the same molecule, the Potency [4] was 49.4 µM (active).

In the case of `O=C(Nc1ccc(Cl)cc1)N[C@@H]1CC[C@H](CCNS(=O)(=O)c2ccccc2F)O[C@@H]1CO`, the Potency [1] is reported as “inactive”, the Potency [2] is reported as “inactive” and the Potency [3] is reported as “inactive”. For the same molecule, the Potency [4] was “inactive”.

With `Cc1ccc(S(=O)(=O)N2[C@@H](c3ccc(C(C)(C)C)cc3)C(C(=O)O)=CC[C@H]2c2ccc(C(C)C)cc2)cc1` the Potency [1] was 19 µM (active), the Potency [2] was “inactive” and the Potency [3] was “inactive”. For the same molecule, the Potency [4] was “inactive”.

For `Cc1ccc(C)c(N2CCN(C(=O)CCc3nc(-c4ccc(Cl)cc4)no3)CC2)c1`, the Potency [1] was “inactive”, the Potency [2] was “inactive” and the Potency [3] was “inactive”. For the same molecule, the Potency [4] was “inactive”.

With `COC(=O)c1cn(C(=O)c2ccc(OC)cc2)c2ccccc12` the Potency [1] was “inactive”, the Potency [2] was “inactive” and the Potency [3] was 31.6 µM (active). The Potency [4] was “inactive”.

For `COc1ccc(Cl)cc1NC(=O)CN(C)C(=O)c1cc2c(s1)CCC(C)C2` (centres undefined), the Potency [1] was “inactive”, the Potency [2] was “inactive” and the Potency [3] was “inactive”. The Potency [4] was “inactive”.

In the case of `CCc1ccccc1NC(=O)CCC(=O)N1CCN(C(C)=O)CC1`, the Potency [1] is reported as “inactive”, the Potency [2] is reported as “inactive” and the Potency [3] is reported as “inactive”. For the same molecule, the Potency [4] was “inactive”.

For `O=C1C[C@H]2C=CCc3cccc(c32)CN1Cc1ccc(Cl)cc1`, the Potency [1] was “inactive”, the Potency [2] was “inactive” and the Potency [3] was “inactive”. The Potency [4] was 44.1 µM (active).

For `COc1cccc(C(=O)N(Cc2cc3ccc(C)cc3nc2N(C)C)C2CC2)c1OC`, the Potency [1] was “inactive”, the Potency [2] was “inactive” and the Potency [3] was “inactive”. The Potency [4] was 17.5 µM (active).

Source: PubChem BioAssay (NCATS)
